# Screening data (PubChem)
# SMN2 splice enh: SMN2 splice variant enhancement. actives 2.8% (n = 210,000). Potency, µM (top dose mostly 46.1 µM), without a hit: at the top dose activity change, positive = activation, actives largely listed as activators. AID 1458. HEK293 SMN2-luciferase splicing reporter, luminescence, 30-36 h; further: % of control where 0% means no effect; nearly all actives have a fitted effect of over 55% in size
#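 qHTS luciferase splicing reporter: luminescence rises when SMN2 exon 7 is included in transfected HEK293 cells. Compound exposure lasted 30-36 h at 37C, with 4.5 mM final sodium butyrate as control, followed by a ONE-Glo read.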
# FLuc modulator: firefly luciferase modulation, counter-screen for miR-21 project. AID 588342. purified FLuc, Km substrates, luminescence inhibition. P08659. Potency, µM (titrated, usually from 57.5 µM), for inactives: at the highest dose activity change, negative = inhibition, actives largely listed as inhibitors. actives 6.9% (n = 360,000);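 further: plate controls were vehicle for no effect and reference inhibitor for full effect; nearly all actives have a fitted effect of over 55% in size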
# Target sequence (P08659 whole entry, looked up): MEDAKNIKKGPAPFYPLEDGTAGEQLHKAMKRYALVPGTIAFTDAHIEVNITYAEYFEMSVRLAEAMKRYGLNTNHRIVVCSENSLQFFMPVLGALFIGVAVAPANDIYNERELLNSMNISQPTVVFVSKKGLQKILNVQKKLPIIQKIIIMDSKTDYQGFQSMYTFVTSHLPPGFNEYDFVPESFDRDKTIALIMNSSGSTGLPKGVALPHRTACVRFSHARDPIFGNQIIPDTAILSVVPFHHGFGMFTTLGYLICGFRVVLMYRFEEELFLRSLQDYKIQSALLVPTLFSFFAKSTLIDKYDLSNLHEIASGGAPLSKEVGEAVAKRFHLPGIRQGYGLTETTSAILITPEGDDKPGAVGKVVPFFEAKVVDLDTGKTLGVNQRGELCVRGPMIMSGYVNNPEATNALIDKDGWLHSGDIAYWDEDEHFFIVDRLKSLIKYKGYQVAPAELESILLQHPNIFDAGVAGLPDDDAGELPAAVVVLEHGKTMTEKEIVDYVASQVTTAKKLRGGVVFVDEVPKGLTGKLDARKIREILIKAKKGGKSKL
#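 Biochemical qHTS of compounds, final roughly 60 µM downward over six points, against 10 nM purified firefly luciferase using Km concentrations of substrates (10 uM D-luciferin, 10 uM ATP) in Tris acetate pH 7.5 buffer; luminescence output.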
# Rab9 prom act: Rab9 promoter activation; AID 485297; Potency, µM (highest dose often 9.22 µM), for the others: at the top dose activation, negative = inhibition, most hits filed as activators; Huh7 Rab9 promoter-luciferase reporter, luminescence, 24 h; actives 2.8% (n = 320,000); further: % of control where 0% means no effect; nearly all actives have a fitted effect of over 60% in size
#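 Quantitative HTS format; Huh7 Rab9-luciferase reporter cells (1500/well) receive compound 2 h post-plating, incubate 24 h at 37 °C, then get luciferase reagent for 10 min before luminescence reading.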
# NPC1 prom act: activates the NPC1 promoter. Huh7 NPC1 promoter luciferase reporter, 24 h. Potency, µM (highest dose often 9.22 µM), without a hit: top-dose activation, hits mostly activators. actives 2.4% (n = 320,000). AID 485313; further: % of control where 0% means no effect; nearly all actives have a fitted effect of over 60% in size
#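 Luminescence read-out of NPC1 promoter-driven luciferase in stably transfected Huh7 cells; compounds delivered in DMSO and left 24 h at 37C, 5% CO2, qHTS titration format.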
# ELG1 genotoxic: induces genotoxicity in HEK293T cells with luciferase-tagged ELG1; Potency, µM (highest dose often 46 µM), inactives show at the top dose activity change, positive = activation, hits mostly activators; HEK293T ELG1-luciferase reporter, luminescence, 16 h; AID 504466; actives 1.3% (n = 330,000); further: % of control where 0% means no effect; nearly all actives have a fitted effect of over 60% in size
#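 Screening used a luciferase reporter fused to human ELG1 in HEK293T cells. Luminescence was read on a CCD plate imager after 16 hr exposure and 30 min ONE-Glo incubation.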
# * marks the source's active call; other numbers are inactive results; ? = inconclusive; · = no result shown. A selection: hits, their analogues and other compounds. The true share with any hit is near 7.5%. The call rests on the fitted dose curve; in most records, active means well fitted curve in the direction sought with a large enough effect; inconclusive means small, poorly fitted or top-dose-only effect, or another doubt; inactive means no such curve, though single readings can be large; an effect the other way counts as inactive or inconclusive. Potency means the concentration at half of the fitted maximal effect.
SMILES,SMN2 splice enh,FLuc modulator,Rab9 prom act,NPC1 prom act,ELG1 genotoxic
Cc1ccc(-c2nn(-c3ccccc3)cc2C(=O)NCC2CCCO2)cc1 (configuration not stated),·,13.5µM*,-0.1%,0.0%,-2.9%
Cc1csc2ncc(C(=O)Nc3ccccc3Cl)c(=O)n12,·,-16.6%,3.16µM*,?,?
CCOc1ccc(-c2cc(C(=O)O)c3ccccc3n2)c(OCC)c1,117.6%,16.9µM*,-2.3%,-1.2%,-1.7%
CCCCNc1c(-c2cccc(SC3CCCCC3)c2)nc2ccc(Cl)cn12,·,-15.7%,0.9%,-1.6%,-14.0%
O=C(Nc1ccc(OC(F)(F)F)cc1)c1cc2ccccn2n1,·,2.69µM*,·,·,·
COc1ccc(C(C)=O)cc1COC(=O)CSC(C)C(=O)Nc1cc(C)on1 (configuration not stated),·,3.3%,2.7%,-2.0%,-2.0%
COC(=O)C1=C(C)NC(=O)/C1=C\c1cc(C)n(-c2cccc(C)c2)c1C,-36.4%,26.9µM*,17.9%,1.7%,7.9%
CC(C)CCOCC(=O)Nc1cccc(C(=O)O)c1,14.1µM*,5.36µM*,0.501µM*,0.708µM*,?
CN(Cc1ccccn1)C(=O)c1ccc2nc(Cc3cccc(Cl)c3)oc2c1,·,-12.3%,5.0%,0.2%,0.5%
COc1ccc(-n2cc(CN[C@H]3CCCCNC3=O)c(-c3cccc(F)c3)n2)cc1,·,16.9µM*,-0.1%,-1.2%,-1.6%
c1ccc(Nc2nc(-c3cccnc3)cs2)nc1,11.2µM*,1.51µM*,0.562µM*,1µM*,?
COc1ccc(C(=O)Nc2ccccc2C(=O)N/N=C/c2ccco2)cc1,·,0.477µM*,?,16.0%,?
Cc1cc2nc(-c3ccc(SCC(=O)Nc4ccc(S(=O)(=O)NC5CC5)cc4)nc3)[nH]c2cc1C,3.55µM*,0.107µM*,1.41µM*,2.82µM*,?
Cc1ccc(Cl)cc1N1CCN(C(=O)Cn2nc(C)n3c(cc4sccc43)c2=O)CC1,5.8%,-17.6%,·,·,·
CCCCc1ccc(NC(=O)c2cnccn2)cc1,3.16µM*,2.39µM*,0.794µM*,0.501µM*,?
O=c1[nH][nH]c2cc(=O)n(-c3cccc(C(F)(F)F)c3)nc12,?,?,0.1%,-3.4%,2.4%
COc1ccc(C(=O)N=c2nc3ccccn3s2)cc1,·,0.0953µM*,0.251µM*,0.126µM*,0.366µM*
N=C1/C(=C\c2ccc(SCc3ccccc3)o2)C(=O)N=C2SC=NN12,8.2%,13.5µM*,-4.1%,-5.6%,3.5%
COC(=O)CCC(=O)Nc1ccc(N=Nc2ccccc2)cc1,?,21.3µM*,?,27.3%,?
N/C(=N\OC(=O)c1cccc(Br)c1)c1ccncc1,16.6%,12µM*,20.3%,24.6%,?
Cc1ccc2c(c1)c(=O)c1ccccc1n2CCCC(=O)Nc1c(F)cccc1F,2.5%,-11.3%,·,·,·
COc1ccc(NC(=O)c2ccc3c(=O)n4c(nc3c2)CCCCC4)cc1,·,26.9µM*,-2.2%,-0.2%,-3.8%
Cc1ccc(Nc2nnc(SCC(=O)NCCN3C(=O)CSC3=O)s2)cc1C,·,1.69µM*,26.3%,?,?
COC(=O)CC(NC(=O)c1cccs1)c1ccc(OC)c(OC)c1 (configuration not stated),1.2%,0.7%,-6.7%,-0.1%,4.1%
O=c1c2ccccc2nnn1Cc1ccc(Br)cc1,8.3%,-6.9%,-1.1%,3.4%,8.1%
SMILES,SMN2 splice enh,FLuc modulator,Rab9 prom act,NPC1 prom act,ELG1 genotoxic
O=C1C[C@@H]2CCN3C(=O)CCC[C@@H]([C@H]23)[C@H]1Cc1ccccc1,·,·,·,·,0.9%
N/C(=N\OC(=O)C1CCCCC1)c1cccc(Br)c1,·,?,15.2%,16.2%,2.6%
c1ccc(COCC2CCNCC2)cc1,·,2.6%,0.1%,-0.1%,0.1%
Cc1cc(C)n(-c2nc3c(c(=O)[nH]c(=O)n3C)n2Cc2ccccc2)n1,-6.2%,-0.7%,3.6%,-0.3%,3.4%
C/C(=N/N1CCN(Cc2cccc3ccccc23)CC1)c1ccco1,·,?,-0.6%,10.9%,-1.3%
O=C(Cc1ccccc1)Nc1ccc(NC(=O)Cc2ccccc2)c(Cl)c1,·,0.1%,0.9%,-6.8%,1.0%
NC(=O)c1nn(-c2ccccc2)nc1NC(=O)CN1CCCCC1,·,?,-0.8%,-2.1%,-0.7%
Cc1cc(C)c(S(=O)(=O)N(C)CC(=O)NCc2ccncc2)c(C)c1,·,-1.0%,-3.3%,0.5%,-0.3%
